CCHF vOTU inh-1 – CCHFV vOTU protease inhibitors, primary screen, biochemical, Pep-AMC substrate, fluorescence | inhibition, % at 11.5 µM | Crimean-Congo hemorrhagic fever virus L polyprotein viral ovarian tumor (vOTU) protease … | AID 651958, 2012 | 0.55% of 370,000 active; note: 0% = vehicle wells with enzyme and 100% = no enzyme wells
PfHsp40 yeast – rescue of yeast from PfHsp40 toxicity, primary screen, S. cerevisiae, ATP luminescence; 0.68% of 340,000 active; AID 504582, 2011; growth rescue, % at 12.5 µM; S. cerevisiae expressing PfHsp40, growth rescue; in the data active = growth rescue above about 28%, passing the limit was not always enough; inconclusive = no clear call, values can overlap the other calls;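 note: yeast W303a lacking pdr1 and pdr3 grown in galactose medium; growth measured after three days at 30 °C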
RecA intein inh – Mtb RecA intein splicing inhibitors, primary screen, biochemical, fluorescence, HTS. 0.75% of 290,000 active. inhibition, % (concentration not given with the values). Protein RecA (Mycobacterium tuberculosis (strain ATCC 25618 / H37Rv)), P9WHJ3. cell-free RecA intein splicing. AID 2221, 2009; in the data active = inhibition above about 30%; inconclusive = no clear call, values can overlap the other calls;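 note: 0% = vehicle wells and 100% = reference inhibitor control wells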
Target sequence (P9WHJ3 whole entry, looked up): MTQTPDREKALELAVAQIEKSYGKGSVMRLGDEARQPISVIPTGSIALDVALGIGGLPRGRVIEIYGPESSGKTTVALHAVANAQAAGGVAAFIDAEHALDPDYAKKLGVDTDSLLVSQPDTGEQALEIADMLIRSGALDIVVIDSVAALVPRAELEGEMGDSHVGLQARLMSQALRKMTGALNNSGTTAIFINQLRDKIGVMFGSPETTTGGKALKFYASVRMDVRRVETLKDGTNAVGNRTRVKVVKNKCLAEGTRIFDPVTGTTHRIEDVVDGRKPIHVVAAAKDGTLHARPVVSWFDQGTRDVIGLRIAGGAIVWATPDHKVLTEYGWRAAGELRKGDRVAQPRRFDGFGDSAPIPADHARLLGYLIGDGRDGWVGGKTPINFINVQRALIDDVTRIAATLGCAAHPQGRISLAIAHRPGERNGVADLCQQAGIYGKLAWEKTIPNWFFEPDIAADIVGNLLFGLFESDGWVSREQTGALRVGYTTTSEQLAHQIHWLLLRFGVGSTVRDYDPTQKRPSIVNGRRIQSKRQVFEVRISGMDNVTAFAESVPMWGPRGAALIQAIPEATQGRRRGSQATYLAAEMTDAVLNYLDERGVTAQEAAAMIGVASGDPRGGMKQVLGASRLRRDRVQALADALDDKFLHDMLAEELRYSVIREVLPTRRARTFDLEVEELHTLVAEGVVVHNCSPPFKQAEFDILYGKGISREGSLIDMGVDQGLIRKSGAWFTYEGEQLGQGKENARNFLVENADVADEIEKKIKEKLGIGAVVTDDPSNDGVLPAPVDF
Mtb hypoxia inh – PubChem AID 1159583; M. tuberculosis hypoxia-regulated fluorescent reporter, fluorescence; fluorescence inhibition, % (test concentration not listed); 0.1% of 300,000 active; in the data active = fluorescence inhibition mostly above about 23%, no sharp cut-off; inactive = mostly below about 17%
Mtb betalactam – beta-lactam sensitization of Mtb H37Rv, H37Rv. M. tuberculosis H37Rv growth with meropenem, percent inhibition. inhibition, % at 25 µM. 0.27% of 330,000 active. AID 434955, 2010; call rule not given here;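 note: growth measured after seven days incubation then overnight dye step; 0% = bacteria only wells and 100% = bacteria with antibiotic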
CCHF vOTU inh-2 – CCHFV vOTU protease inhibitors, confirmation, biochemical, Pep-AMC substrate, fluorescence; Recombinant CCHFV vOTU; 17% of 1,900 active; shares compounds with CCHF vOTU inh-1; inhibition, % at 11.5 µM
* marks the source's active call; other numbers are inactive results; ? = inconclusive; . = no result shown. Most compounds without a hit are left out; they make up all but 1.7% or so of the library. Cut-off read from the data, not from the text of the source, unless noted: active = inhibition above about 30%; inactive = the rest.

SMILES	CCHF vOTU inh-1	PfHsp40 yeast	RecA intein inh	Mtb hypoxia inh	Mtb betalactam	CCHF vOTU inh-2
Cc1ccc(Cl)cc1-c1cc(C(=O)NCc2cc(C(F)(F)F)cc(C(F)(F)F)c2)[nH]n1	33.0*	.	.	.	.	-19.4
C=CCn1c(NS(=O)(=O)c2ccccc2)c(S(=O)(=O)c2ccc(C)cc2)c2nc3ccccc3nc21	32.5*	-1.2	-1.4	5.6	-3.5	-14.1
CCOC(=O)C=Cc1ccc2c(c1)S(=O)(=O)N(c1cccc(OC)c1)C2CC(=O)OCC (stereo unspecified)	.	.	.	-5.0	.	.
C/C(=N\NC(=O)c1cc(O)ccc1O)c1cccc(NC(=O)c2cccc(Cl)c2)c1	31.7*	2.9	-6.1	.	-8.9	-2.9
Cc1c(Cl)cnc(NC(=O)COC(=O)c2ccc([N+](=O)[O-])s2)c1Cl	74.0*	0.4	6.9	10.1	30.9	73.8*
Cc1c(C=O)c(=O)n(-c2ccccc2)n1-c1ccccc1	32.1*	-1.0	-1.0	-1.3	2.3	-18.8
Oc1oc(-c2cccc3ccccc23)nc1C=Nc1nccs1	.	.	.	-8.8	.	.
Oc1c(N=Nc2nn[nH]n2)ccc2ccccc12	97.8*	.	.	.	.	83.8*
Cc1ccc(C(=O)OCC(=O)Nc2ccc(Cl)cn2)s1	-0.3	1.0	.	6.8	13.6	.
Cc1cc(/C=N/n2cnnc2)c(C)n1-c1ccc(OCc2ccc(Cl)cc2Cl)cc1	.	0.8	8.0	.	99.6	.
CC(CCC(=O)O)C1CCC2C3C(=O)CC4CC(=O)CC[C@]4(C)C3CC(=O)[C@]12C (stereo partly specified)	.	.	.	-2.3	.	.
Cc1ccc(F)cc1-c1cc(C(=O)NCc2cc(C(F)(F)F)cc(C(F)(F)F)c2)[nH]n1	30.2*	.	.	.	.	4.8
Cc1c(NS(=O)(=O)c2ccc(Br)cc2)c(=O)n(-c2ccccc2)n1C	4.6	0.8	0.7	0.7	-1.4	.
Cc1cc2cc(C(c3nnnn3Cc3ccco3)N3CCc4ccccc4C3)c(=O)[nH]c2cc1C (stereo unspecified)	61.4*	-0.6	0.3	-4.1	90.5	-10.1
O=c1[nH]c2cc(Br)cnc2nc1C=C(O)c1ccc(F)cc1	.	.	.	-2.8	.	.
C=CCCC[C@H]1OC(=O)[C@H](C)NC(=O)[C@H](C(C)C)NC(=O)[C@@H]2CCCN2C(=O)[C@H](Cc2ccccc2)OC(=O)[C@@H](C(C)C)N(C)C(=O)[C@H](C(C)C)NC(=O)C1(C)C	29.6*	.	.	.	.	5.7
COc1ccccc1CNC(=O)C1CCC(CNc2c(N3CCC(C)CC3)c(=O)c2=O)CC1 (stereo unspecified)	31.4*	6.2	-0.9	-2.2	-0.5	-6.5
COC(=O)[C@]12C[C@H](CC(=O)NCCC(C)C)C(=O)N(Cc3ccc4c(c3)OCO4)C1=C[C@H](C(C)(C)C)O[C@@H]2C	31.8*	.	.	.	.	-2.7
CCn1c2ccc(Cl)cc2c2nc3ccccc3nc21	5.7	.	0.7	5.9	7.3	.
COc1cc(C2Nc3cccc4cccc(c34)N2)cc(OC)c1OC(C)=O	3.4	-0.2	0.5	.	-18.4	.
CN(CC(Cc1ccccc1)N(CCN(CCc1ccccc1)N=O)N=O)N=O (stereo unspecified)	.	.	.	3.8	.	.
COc1ccc(OC)c(S(=O)(=O)Oc2ccc(N)c3ccccc23)c1	29.8*	-0.8	17.2	2.1	-14.1	-13.8
O=C(N/N=C/c1ccc(Br)o1)/C(=C/c1ccc([N+](=O)[O-])cc1)NC(=O)c1ccccc1	37.7*	-1.5	9.8	.	3.3	-4.7
COc1cc(C2Nc3cccc4cccc(c34)N2)ccc1O	40.7*	0.2	13.6	10.4	-0.7	24.2
O=S(=O)(Nc1c(S(=O)(=O)c2ccccc2)c2nc3ccccc3nc2n1C1CCCCC1)c1ccccc1	93.7*	-1.3	-20.6	3.8	-1.6	63.6*
SMILES	CCHF vOTU inh-1	PfHsp40 yeast	RecA intein inh	Mtb hypoxia inh	Mtb betalactam	CCHF vOTU inh-2
CC(C)OC(=O)CSc1nc2cccnc2n1-c1ccc(F)cc1	30.9*	-0.5	.	16.3	1.6	-8.7
CC1OC(OCCC(=O)O)C(O)CC1O (stereo unspecified)	.	.	.	7.2	.	.
COC(=O)[C@@]12CCCN1C(c1ccc(-c3ccc(OC)cc3)c(OC)c1)C1C(=O)N(C)C(=O)C12 (stereo partly specified)	.	.	.	-6.5	.	.
CNCCNCC(Cc1cccc2ccccc12)NCCc1ccccc1 (stereo unspecified)	.	.	.	7.3	.	.
Cc1cc(C)nc(SCC(=O)N(C)CC(=O)Nc2c(Cl)cccc2Cl)n1	33.8*	-0.5	0.7	-9.0	-12.3	-10.5
COc1ccccc1NC(=O)CSc1ccc(-c2ccccn2)nn1	26.8	-1.5	0.9	11.5	100.2	.
CC(C)(C)c1[nH]nc2c1C(c1ccsc1)C(C#N)=C(N)O2 (stereo unspecified)	-3.0	1.0	26.5	3.5	-3.6	.
CC(C)c1c(C(=O)NN=Cc2ccncc2)nnn1-c1nonc1N	.	.	.	1.9	.	.
CCCCCCCCN1C(=O)[C@H](CC(=O)NCCCOC)C[C@@]2(C(=O)OC)CC(C)(C)CC=C12	32.7*	.	.	.	.	20.0
CC(C)CC(COCc1cccc(C(F)(F)F)c1)N1CCN(C(=O)c2cccc(C(F)(F)F)c2)CCC1=O (stereo unspecified)	30.2*	23.1	2.5	-2.6	-6.4	25.9
CCC1=C(OC(=O)N(CC)CC)N2C(=O)OC(=NCc3ccccc3)[C@]2(C)C2C1=CCC1C(=O)N(CC(=O)OC)C(=O)C12 (stereo partly specified)	.	.	.	3.6	.	.
O=C(CNc1cccc2ccccc12)N/N=C/C(Br)=C/c1ccccc1	82.4*	0.1	3.6	.	-5.3	-13.4
CN=C(Nc1ccc(Cl)cc1)c1ccc(C(F)(F)F)cc1	35.8*	1.3	-1.5	2.0	-5.6	-4.7
O=C1C=CC(=O)c2c(O)c(N3CCN(CCO)CC3)c(Cl)c(O)c21	101.7*	-0.2	.	.	.	97.8*
COC1=CC(=Cc2c(N)n3nc(CC(=O)N4CCCCC4)sc3nc2=O)C=C(OC)C1=O	33.9*	0.4	-2.2	.	1.0	4.3
COc1cc(/C=C2\SC(=S)N(NS(=O)(=O)c3ccc(C)cc3)C2=O)cc(OC)c1OC	-7.8	?	3.8	-1.1	12.8	.
Cc1ccc2c(c1)C(=O)C(=O)N2c1ccc(C(F)(F)F)cc1	29.7*	-0.9	.	-6.8	-2.8	-8.9
O=C(CCNC(=O)c1ccc(Br)cc1)NC1CCCCCC1	36.7*	1.1	.	1.3	2.4	-3.4
CN1C(=CC=NNC(=O)c2ccccc2Br)C(C)(C)c2ccccc21	.	.	.	-3.7	.	.
Cc1[nH]c2ccc(F)cc2c(=O)c1SC(F)(F)C(F)F	29.9*	-0.4	-1.5	.	-3.6	-19.2
CCn1c(=O)c(C(=O)NCCN2CCCCC2)c(O)c2ccccc21	34.2*	-0.8	.	-3.1	-5.1	-12.2
CCOc1ccc(N=C2NC(=O)SC2=Cc2ccc(O)cc2)cc1	.	.	.	4.9	.	.
CCOC(=O)CSc1nc2cccnc2n1-c1ccc(F)cc1	5.1	-0.2	0.1	11.4	0.2	.
CN(CC(=O)Nc1ccc(OC(F)(F)F)cc1)C(=O)/C=C/c1ccco1	-2.1	0.4	.	6.0	1.4	.
O=S(=O)(N[C@@H]1C[C@H]2CC[C@@H]1C2)c1cccs1	9.4	2.4	1.0	.	32.5	.
C(=Nn1cnnc1)c1cccnc1	.	.	.	5.4	.	.
CC(C(=O)O)C1C[C@@]1(C)C(NC(=O)OCc1ccccc1)c1ccccc1 (stereo partly specified)	.	.	.	13.2	.	.

Assay outcomes from PubChem BioAssay.
